Laboratory results as given in PubChem BioAssay (Tox21).
Several values for one entry are separate records, joined by “and”; a condition that tells them apart may be missing. Equal entries are not always repeated. Records with an inconclusive call do not appear. More than one record can exist for a structure, and the calls need not agree. Activity calls are given as the source filed them. Calls follow the shape of the dose curve; as a rule, active = well fitted inhibition curve with a large enough effect in the repeat runs; inconclusive = weak or mixed curves; inactive = no such curve, though single readings can be large or run the other way.

Target: Cytochrome P450 1A2 (Homo sapiens) (UniProt P05177)
Assay: Cytochrome P450 Family 1 Subfamily A Member 2 (CYP1A2) small molecule antagonists: luciferase reporter qHTS assay (AID 1671199); also: nearly all actives have a fitted effect of over 50% in size
Settings: P450-Glo CYP1A2 enzyme, luciferin luminescence, 1 h; series mostly up to 115 µM; activity change, negative = inhibition: at the top concentration
How it was run: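 P450-Glo CYP1A2, 1536-well qHTS: enzyme/proluciferin substrate + cpd (DMSO), 10 min RT; NADPH regen, 1 h RT; detection reagent, 20 min; luminescence, RLU.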
% is scaled to controls: 0 for no effect and ±100 for the full control effect; potency is read from the fitted curve at half-maximal effect.

Sequence of Cytochrome P450 1A2 (Homo sapiens) (P05177 whole entry, looked up): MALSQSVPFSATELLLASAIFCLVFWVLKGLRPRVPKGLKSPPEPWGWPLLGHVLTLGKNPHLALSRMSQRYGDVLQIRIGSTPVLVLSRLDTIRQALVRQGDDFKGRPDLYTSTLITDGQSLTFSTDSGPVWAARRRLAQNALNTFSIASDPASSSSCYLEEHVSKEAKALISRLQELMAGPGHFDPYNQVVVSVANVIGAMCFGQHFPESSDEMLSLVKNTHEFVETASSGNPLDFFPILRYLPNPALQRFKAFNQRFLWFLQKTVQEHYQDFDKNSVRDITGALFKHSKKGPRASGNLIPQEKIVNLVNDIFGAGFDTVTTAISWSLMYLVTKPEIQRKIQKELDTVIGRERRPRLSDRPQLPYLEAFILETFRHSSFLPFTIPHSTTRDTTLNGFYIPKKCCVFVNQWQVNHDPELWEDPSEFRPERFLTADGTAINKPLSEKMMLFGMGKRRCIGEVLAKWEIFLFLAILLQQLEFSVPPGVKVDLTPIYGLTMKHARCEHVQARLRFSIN

Structure (SMILES)	Potency	activity change, negative = inhibition
C#C[C@]1(O)CC[C@H]2[C@@H]3[C@H](C)CC4=C(CCC(=O)C4)[C@H]3CC[C@@]21C	24.5 µM (active)	
C=C(C)c1cccc(C(=C)C)c1		-9.95% (inactive)
CCCCCCCCCCCCCC[N+](C)(C)Cc1ccccc1	72.1 µM (active) and inactive	
Cc1c2ccccc2c(C)c2c1ccc1ccccc12	626 nM (active) and 1.78 µM (active)	
C#C[C@]1(OC(C)=O)CC[C@H]2[C@@H]3CCC4=C[C@@H](OC(C)=O)CC[C@@H]4[C@H]3CC[C@@]21C		-11.4% [at 53 µM] (inactive)
COC(=O)c1ccccc1C		-21.4% (inactive)
CCc1cccc(CC)c1NC(=O)CN(CC(=O)O)CC(=O)O		2.98% [at 53 µM] (inactive)
Cc1cc(-c2ccc(N=Nc3cc(S(=O)(=O)O)c4ccccc4c3N)c(C)c2)ccc1N=Nc1cc(S(=O)(=O)O)c2ccccc2c1N		-21.4% (inactive)
Cc1cccc(C(=O)O)c1O		-10.7% [at 53 µM] (inactive)
COc1cc(S(=O)(=O)O)c(C)cc1N=Nc1c(O)ccc2cc(S(=O)(=O)O)ccc12	35.6 µM (active)	
OC/C=C/CO		-12.8% (inactive)
c1ccc(SSc2ccccc2)cc1	3.19 µM (active)	
c1cnccn1	36.8 µM (active)	
O=C(O)CCN(C1(C(=O)NO)CCCC1)S(=O)(=O)c1ccc(Oc2ccc(F)cc2)cc1		-2.26% (inactive)
O=C1CCCCCCCCCCCCCCCO1		-28.1% (inactive)
C[C@H]1NCc2cc(-c3ccc4c(=O)c(C(=O)O)cn(C5CC5)c4c3OC(F)F)ccc21		13.9% [at 23.6 µM] (inactive)
COC(=O)C1=C(C)NC(C)=C(C(=O)OCCN2CCN(C(c3ccccc3)c3ccccc3)CC2)C1c1cccc([N+](=O)[O-])c1 (configuration not stated)		-0.34% [at 53 µM] (inactive)
